{
  "source": "paper PMC7819943",
  "about": "“Rice protein-binding microarrays: a tool to detect cis-acting elements near promoter regions in rice”",
  "note": "Over roughly 39,000 sequences, “fluorescence intensity (a.u.)” has its median near 4,300; the highest 2% begin near 39,000. For the sample, the highest values were picked, then their nearest neighbours and some sequences at random.",
  "data": [
    {"target": "T1, OsSMF1 (Oryza sativa, UniProt Q6ZLB0 1-436)", "T1 sequence": "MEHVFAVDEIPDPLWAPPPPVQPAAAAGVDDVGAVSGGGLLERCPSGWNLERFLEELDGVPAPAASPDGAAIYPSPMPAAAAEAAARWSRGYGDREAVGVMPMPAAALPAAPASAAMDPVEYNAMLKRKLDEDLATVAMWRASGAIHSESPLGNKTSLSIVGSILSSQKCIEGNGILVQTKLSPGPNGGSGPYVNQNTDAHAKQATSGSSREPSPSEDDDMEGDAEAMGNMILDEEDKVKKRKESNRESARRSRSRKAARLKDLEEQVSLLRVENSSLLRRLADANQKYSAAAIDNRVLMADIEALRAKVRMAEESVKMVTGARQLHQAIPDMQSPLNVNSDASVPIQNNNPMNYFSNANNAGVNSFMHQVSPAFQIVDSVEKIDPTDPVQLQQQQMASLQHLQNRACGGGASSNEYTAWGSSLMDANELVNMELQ", "experiment": "protein-binding microarray (RPBM); PBS, 2% BSA, 51.3 ng/ul salmon testes DNA, 50 uM zinc acetate, 200 nM TF, 25 C, 1 h; high values mean tight binding", "settings": "protein: recombinant; tags: N-terminal polyhistidine and DsRed monomer fusion (pET32a); chain copies: 2; label: CyDye5-dUTP incorporated in the synthesized complementary strand; 3' TTTTT single-stranded linker to array surface; dsDNA, one strand shown", "procedure,_shortened": "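Using Ni–NTA, transcription factors fused N-terminally to polyhistidine and DsRed were purified after expression in E. coli BL21-CodonPlus. These were incubated at 200 nM with a blocked, double-stranded custom Agilent array for 1 h at 25 °C in a buffer containing 50 µM zinc acetate, and the array was washed. The binding signal is per-feature fluorescence intensity (arbitrary units) on an Axon 4000B scanner.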", "values": [
      {"sequence": "TCCATTTTGGACCGCTGACGAGGACGATAGGAGCGTGAGTCGGAGTCACCTAGTGCAG", "binding signal": "4710 fluorescence intensity (a.u.)"},
      {"sequence": "TGTTTCTTTTCTTCAGACTAGTCACCTACGGTTTACTATTCGGAGTCACCTAGTGCAG", "binding signal": "3720 fluorescence intensity (a.u.)"},
      {"sequence": "TAGGTTAGTGGTGGCTGGGTCGTCACGTCATTGCATTGCACGGAGTCACCTAGTGCAG", "binding signal": "3270 fluorescence intensity (a.u.)"},
      {"sequence": "GAGTTGTCAAGGGATGTCATCCCGACGTCAACACGATGGCCGGAGTCACCTAGTGCAG", "binding signal": "4620 fluorescence intensity (a.u.)"},
      {"sequence": "CCCCGCTTCGCCGCCGGCCGCCTCTCTCTTCTCAAGAGTCCGGAGTCACCTAGTGCAG", "binding signal": "3340 fluorescence intensity (a.u.)"},
      {"sequence": "ATATACAGTACACGTTCTTGCCCTCATTGCCACATAGTACCGGAGTCACCTAGTGCAG", "binding signal": "4020 fluorescence intensity (a.u.)"},
      {"sequence": "AGTTGTGATGTCGCCACGTTGGCGGCCGGCGACTGCGCCACGGAGTCACCTAGTGCAG", "binding signal": "12000 fluorescence intensity (a.u.)"},
      {"sequence": "ATGTTGACTCGTTTGCCTGTGTTCCTCTTGCTGCTATTCACGGAGTCACCTAGTGCAG", "binding signal": "3230 fluorescence intensity (a.u.)"},
      {"sequence": "GACTTGTCCATGCATGCATGCATGACTTGTGTTCAGCCACCGGAGTCACCTAGTGCAG", "binding signal": "3700 fluorescence intensity (a.u.)"},
      {"sequence": "GTGGCATTGACGTGGCGCTTACGTGTCAATTCTACTCCGGCGGAGTCACCTAGTGCAG", "binding signal": "44200 fluorescence intensity (a.u.)"},
      {"sequence": "ACAGGAATATCTCTTCGAGGGATTAAAATTCACTCCCACTCGGAGTCACCTAGTGCAG", "binding signal": "50800 fluorescence intensity (a.u.)"},
      {"sequence": "AGAAAAGGAGGAAAAGAATTTCCCTGGGATTTAAAATATTCGGAGTCACCTAGTGCAG", "binding signal": "26300 fluorescence intensity (a.u.)"},
      {"sequence": "ACACTTATCGACGTGCCAGCGCGACGCAATATGCTCCGATCGGAGTCACCTAGTGCAG", "binding signal": "5400 fluorescence intensity (a.u.)"},
      {"sequence": "CTGACAGCTTTTAGTTCACAAATATCAGTAAGATTTCCCTCGGAGTCACCTAGTGCAG", "binding signal": "43200 fluorescence intensity (a.u.)"},
      {"sequence": "GCAGCTGAAGTGGACCTGTCAGCAAGTAAAGCCAAGAGGCCGGAGTCACCTAGTGCAG", "binding signal": "3470 fluorescence intensity (a.u.)"},
      {"sequence": "TCTTCCTCAAAGTAAAATAGAAGCTAGGGCTAAGAGCCCACGGAGTCACCTAGTGCAG", "binding signal": "65100 fluorescence intensity (a.u.)"},
      {"sequence": "GCAGCCATTTACGCTTTCCACGTCAGTGCATGATGGAGTACGGAGTCACCTAGTGCAG", "binding signal": "16800 fluorescence intensity (a.u.)"},
      {"sequence": "AATTTACAAGGTAAAATTTTATACCACCTTATATACTTTGCGGAGTCACCTAGTGCAG", "binding signal": "4160 fluorescence intensity (a.u.)"},
      {"sequence": "GCGAGCGGCCAACTGGGAAGGCGGTGGTGAGGACATCGTGCGGAGTCACCTAGTGCAG", "binding signal": "5400 fluorescence intensity (a.u.)"},
      {"sequence": "ACAGCGTAGGCTTTTCTTTCACGTCACCACGCGTACGCGACGGAGTCACCTAGTGCAG", "binding signal": "6560 fluorescence intensity (a.u.)"},
      {"sequence": "ATGTTTTCTAGACTAATATACTATTAATCTATCTTTTATCCGGAGTCACCTAGTGCAG", "binding signal": "36400 fluorescence intensity (a.u.)"},
      {"sequence": "TCTTACAGCGCGCGTGTTCGTTCGAACGATTCTCTTCTTCCGGAGTCACCTAGTGCAG", "binding signal": "51900 fluorescence intensity (a.u.)"},
      {"sequence": "AACATGATTTAACAGGTAACAGTCGCCCATGCCATTCTTGCGGAGTCACCTAGTGCAG", "binding signal": "3350 fluorescence intensity (a.u.)"},
      {"sequence": "ACTGGCTTCAATTTATCTATAGCTAATCTAATAGCTAATTCGGAGTCACCTAGTGCAG", "binding signal": "33900 fluorescence intensity (a.u.)"},
      {"sequence": "TCTTTTGGTTTACAACACTTTGTATGCTAGCATTATTTTGCGGAGTCACCTAGTGCAG", "binding signal": "3420 fluorescence intensity (a.u.)"},
      {"sequence": "TTCACAACACTTGCATGAACTCAGGTGTCAATGGTAAGGTCGGAGTCACCTAGTGCAG", "binding signal": "3560 fluorescence intensity (a.u.)"},
      {"sequence": "CTGCTTGAATCCTTCTCGCTGAGCTGGCCTGCAGCCTTTTCGGAGTCACCTAGTGCAG", "binding signal": "7190 fluorescence intensity (a.u.)"},
      {"sequence": "AGGACGAGACCCCATCCAACCACCCCAGCCACGTCAGCAACGGAGTCACCTAGTGCAG", "binding signal": "34000 fluorescence intensity (a.u.)"},
      {"sequence": "TCAGTAGTTGCTTCTCGCAACGTCACAGGCTTTAGATGCACGGAGTCACCTAGTGCAG", "binding signal": "44200 fluorescence intensity (a.u.)"},
      {"sequence": "CCAACCCATCTCCACCGTCCATCTCCATCCGACGCCTCCCCGGAGTCACCTAGTGCAG", "binding signal": "24300 fluorescence intensity (a.u.)"},
      {"sequence": "ATTGTACACAACAAATTGAAATTTTCAATTCAACTTTTAACGGAGTCACCTAGTGCAG", "binding signal": "43200 fluorescence intensity (a.u.)"},
      {"sequence": "ACGCATGGATCCACGTGACGTCACGCCACGTCATCCACCACGGAGTCACCTAGTGCAG", "binding signal": "60800 fluorescence intensity (a.u.)"},
      {"sequence": "CCCGGGCCTCGCCGCGCCGCGCCACGCCACGCCTCCGCCCCGGAGTCACCTAGTGCAG", "binding signal": "7580 fluorescence intensity (a.u.)"},
      {"sequence": "ACGCAGCGGGCCAACTCCAACTCATCCCCAGCCTCCACCACGGAGTCACCTAGTGCAG", "binding signal": "4360 fluorescence intensity (a.u.)"},
      {"sequence": "TAAAGTAAACTCGATCTCTTTCCGAGAAGTGTATTATTTTCGGAGTCACCTAGTGCAG", "binding signal": "41400 fluorescence intensity (a.u.)"},
      {"sequence": "GCACCGGTTTTGATAGTTGAGGGACTTGTTGTATCTGGTTCGGAGTCACCTAGTGCAG", "binding signal": "29200 fluorescence intensity (a.u.)"},
      {"sequence": "GCAGCGCCATGAAAGCGCATGGCATGCATGCACTGCACTGCGGAGTCACCTAGTGCAG", "binding signal": "3520 fluorescence intensity (a.u.)"},
      {"sequence": "ATGTTTGTGAAGTGACATATCACATATTGATCTATCATACCGGAGTCACCTAGTGCAG", "binding signal": "5200 fluorescence intensity (a.u.)"},
      {"sequence": "GTAATTAAATTAAATTAAATTGATTAATACCAACCCTGGTCGGAGTCACCTAGTGCAG", "binding signal": "24500 fluorescence intensity (a.u.)"},
      {"sequence": "GGCCCACGCCGGCAGATCAGGTGGGGAGAGAAGCTCCGCCCGGAGTCACCTAGTGCAG", "binding signal": "14700 fluorescence intensity (a.u.)"},
      {"sequence": "TAAAATTTAAATTTTGGCTAATAAGTATAAGCATAACTGTCGGAGTCACCTAGTGCAG", "binding signal": "34300 fluorescence intensity (a.u.)"},
      {"sequence": "GATGGCTATCTGCCCGGGCAAAGTGTACCCTTTTACTGTTCGGAGTCACCTAGTGCAG", "binding signal": "30800 fluorescence intensity (a.u.)"}
    ]}
  ]
}
